Reference: PubChem BioAssay (NCI)
Compounds without any hit were thinned out: in the full panel of roughly 79,000, 15% have a hit. Calls of active or inactive are those of the source. Rule as the data show it: active = growth inhibition above about 70%; inactive = the rest.

experiment: NCI Yeast Anticancer Drug Screen. Data for the mlh1 rad18 strain (AID 175); details: S. cerevisiae mlh1 rad18 strain growth inhibition; at 50.0 µM; stronger effect = higher value
Procedure, shortened: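 In this whole-cell yeast screen, a strain with altered DNA damage repair is challenged with compound, and its growth is measured against matched vehicle-treated controls.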

Compound	growth inhibition
C/C=C(/C)N(C(C)=O)N(C(C)=O)c1ccc([N+](=O)[O-])cc1[N+](=O)[O-]	-3.3% (inactive)
OCc1ccccc1OC1OC(CO)C(O)C(O)C1O (stereo not given)	-50.9% (inactive)
Cc1ccc(NC(=S)N(C)C)cc1C	1.1% (inactive)
O=C1NC(=O)C(c2ccccc2)(C2CCC2)N1 (stereo not given)	-13.3% (inactive)
COc1ccc(-c2cc(=O)c3c(ccc4ccccc43)o2)cc1	7% (inactive)
CC1CCN(c2ccc([N+](=O)[O-])cc2)CC1	-9.05% (inactive)
N#CCCOc1ccccc1	-8.5% (inactive)
OCC1OC(Nc2ccccc2O)C(O)C(O)C1O (stereo not given)	25.7% (inactive)
O=C1c2ccccc2-c2c1c1ccccc1c(=O)n2-c1cccnc1	-9.05% (inactive)
CCn1c2[n+](c3ccccc31)CCC2	3.65% (inactive)
C/C(O)=C/c1nc2sc(C)c(C)c2c(=O)s1	-16.5% (inactive)
CCOc1ccc(/C=C(/C#N)C(N)=O)cc1	9.05% (inactive)
Clc1ccc(C2NN=C3c4ccccc4OCC32)cc1 (stereo not given)	17.2% (inactive)
Cc1nnc(SCC2=C(C(=O)O)N3C(=O)C(NC(=O)Cn4cnnn4)C3SC2)s1 (stereo not given)	13.3% (inactive)
O=C(N/N=C/c1ccc2c(c1)CCC2)c1cc2ccccc2cc1O	7.2% (inactive)
COc1cccc(/C=C/C(=O)c2ccc(Cl)cc2)c1OC	16.2% (inactive)
COc1cc([C@H]2OC[C@@H]3C(c4cc(OC)c5c(c4)OCO5)OC[C@H]23)cc(OC)c1OC (stereo not given in full)	-53.1% (inactive)
CCOC(=O)CC(=O)c1ccc(C)cc1	9.75% (inactive)
C=CCn1c2c(c3ccccc3c1=O)C(=O)c1ccccc1-2	-49.9% (inactive)
Nc1ccccc1SC1CC(=O)N(c2cccc3ccccc23)C1=O (stereo not given)	-12.8% (inactive)

Compound	growth inhibition
NNc1[nH]c(=S)[nH]c1C(N)=O	-11.7% (inactive)
COC(=O)/C(=N\NC(=S)NN)C(C(=O)OC)C(=O)C(=O)Nc1cccc(C(F)(F)F)c1 (stereo not given)	24.1% (inactive)
C[C@]12CC[C@@H]3c4ccc(OS(N)(=O)=O)cc4CC[C@H]3[C@@H]1CCC2=O	15.8% (inactive)
O=C(Cc1nc2ccccc2[nH]c1=O)N/N=C/c1ccc2c(c1)CCC2	-37.4% (inactive)
C(=N\N=C\c1c[nH]c2ccccc12)/c1c[nH]c2ccccc12	0.25% (inactive)
COc1ccc(-c2coc3ccc4ccccc4c3c2=O)cc1OC	7.25% (inactive)
CCOc1ccc(/C=N/NS(=O)(=O)c2ccc(C)cc2)cc1	-8.2% (inactive)
CC(C)CCCC(C)[C@H]1CC[C@H]2[C@@H]3CC[C@H]4C[C@@H](CCC=C(c5cc(Cl)c(O)c(C(=O)O)c5)c5cc(Cl)c(O)c(C(=O)O)c5)CC[C@]4(C)[C@H]3CC[C@]12C (stereo not given in full) (tested in a mixture with another compound)	51.2% (inactive)
Cc1cccc(NNC(=S)Nc2ccccc2)c1	5.05% (inactive)
O=C1Nc2ccccc2CCc2ccccc21	-7.2% (inactive)
c1coc(-c2nc(N=C3N=c4ccccc4=N3)[nH]c2-c2ccco2)c1	4% (inactive)
Cc1cc(Cl)ccc1NCN1C(=O)c2ccccc2C1=O	15.8% (inactive)
COc1ccc(-c2cc(=O)c3c(O)cc(C)cc3o2)cc1OC	-21.6% (inactive)
CC1=NN(c2ccccc2)C(=O)/C1=C\c1ccc(N(CCC#N)CCC#N)cc1	21.9% (inactive)
CC(=O)Nc1ccc(/C=C/C(=O)c2ccc(Cl)cc2)cc1	2.75% (inactive)
COc1cc(/C=N\NC(=O)OC(C)(C)C)cc(OC)c1OC	10.5% (inactive)
CCOc1ccc(Br)cc1/C=C1\N=C(c2ccccc2)OC1=O	1.7% (inactive)
CCCCN1CCNCC1	-2.55% (inactive)
C=C1C(=O)O[C@@H]2C[C@@]3(C)CC(=O)C=C(C)[C@@H]3C[C@H]12	-16.4% (inactive)
COc1cc(-c2nc(SC)nc3c2CCc2ccccc2-3)cc(OC)c1OC	-20.2% (inactive)
